HEK293 tox: qHTS of GLP-1 Receptor Inverse Agonists: Cytotox Screen. Potency, µM (highest dose often 38.3 µM), hits mostly inhibitors. HEK293 cAMP-luciferase reporter cells, luminescence, 24 h. AID 624418, 2012. 0.13% of 410,000 active;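 also: loss of luciferase light is scored as toxicity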
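To flag toxic compounds, the library was rerun on cells for 24 hr at 37 deg C and 5% CO2. Viability-linked luminescence was captured 12 min after adding luciferase detection reagent.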
Pin1 inh: qHTS Assay to Find Inhibitors of Pin1. Peptidyl-prolyl cis-trans isomerase NIMA-interacting 1 (Homo sapiens), Q13526. Pin1 FP peptide displacement, HiFluor488, 10 min. Potency, µM (series often up to 115 µM), hits mostly inhibitors. 0.009% of 390,000 active. AID 504891, 2011; active = well fitted inhibition curve with a large enough effect in the polarisation, with a control signal flat, not every such curve was filed as active; inconclusive = small, poorly fitted or top-dose-only effect, or effect the other way, or a change in a side signal; inactive = no such curve, though single readings can be large or run the other way; the % refers to the polarisation
GLP1R ag: qHTS of GLP-1 Receptor Agonists; HEK293 GLP-1R CRE-luciferase, luminescence, 4-6 h; cells express a hypersensitive GLP-1R form; Potency, µM (series often up to 45.6 µM), actives largely listed as activators; 0.007% of 380,000 active; AID 624172, 2012; Glucagon-like peptide 1 receptor (Homo sapiens), P43220
Target sequence (P43220 whole entry, looked up): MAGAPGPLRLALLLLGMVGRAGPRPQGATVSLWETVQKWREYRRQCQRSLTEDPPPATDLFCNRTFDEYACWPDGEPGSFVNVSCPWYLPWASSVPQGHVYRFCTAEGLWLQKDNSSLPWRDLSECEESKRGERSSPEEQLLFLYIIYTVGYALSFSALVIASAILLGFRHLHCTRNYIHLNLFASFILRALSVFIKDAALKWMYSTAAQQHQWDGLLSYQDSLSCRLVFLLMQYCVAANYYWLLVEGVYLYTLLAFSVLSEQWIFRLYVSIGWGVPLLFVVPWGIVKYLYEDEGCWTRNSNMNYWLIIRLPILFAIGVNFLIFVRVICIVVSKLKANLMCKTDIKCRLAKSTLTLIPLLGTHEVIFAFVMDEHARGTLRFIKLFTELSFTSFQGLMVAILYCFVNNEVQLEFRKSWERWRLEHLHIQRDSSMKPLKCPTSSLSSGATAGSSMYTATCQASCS
GLP1R inv ag: qHTS of GLP-1 Receptor Inverse Agonists (Inhibition Mode) | Glucagon-like peptide 1 receptor (Homo sapiens), P43220 | HEK293 GLP-1R CRE-luciferase, luminescence, 24 h; GLP-1R form is constitutively active | Potency, µM (doses to about 38.3 µM), usual class: inhibitors | 1.6% of 410,000 active; also: nearly all actives have a fitted effect of over 55% in size
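Luminescence readout: a drop in cAMP-driven luciferase signal flags inverse agonism at a constitutively active GLP-1R stably expressed in HEK293. Compound exposure lasted 24 hr at 37 deg C, 5% CO2.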
PTHR1 ag: qHTS for PTHR1 Agonists: Primary Screen; HEK293 GP2 PTHR1 cells, GloSensor cAMP luminescence, 1 h; Potency, µM (highest dose often 115 µM), usual class: activators; 0.075% of 410,000 active; AID 743266, 2014; also: nearly all actives have a fitted effect of over 55% in size
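HEK-293-derived GP2 cells expressing PTHR1 and a GloSensor cAMP reporter, 3,000/well, plated overnight, given luciferin plus IBMX (each 0.5 mM as added) for 1 h at 37 °C, then compound for 1 h at 37 °C. Luminescence was read after 15 min at room temperature.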
miR-21 reporter: qHTS Assay for Modulators of miRNAs and/orActivators of miR-21 | 340,000 tested, under 10 active | Potency, µM (highest dose often 38.3 µM), actives largely listed as activators | HeLa miR-21 FLuc reporter, luciferase, 48 h;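 also: miR-21 action dims this reporter so a rising signal means less miR-21 action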
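HeLa cells stably expressing CMV-driven firefly luciferase with a downstream miR-21 binding sequence, endogenously expressing miR-21, were treated with titrations (up to about 40uM final) for 48 hours at 37 degree Celsius. Luciferase luminescence was read after lysis.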
Each line names hits and unclear results; the compound was inactive in the other large screens. Shown are actives, neighbours in structure and some others; about 1.7% of the full set was active somewhere. Unless noted, calls follow the shape of the dose curve; as a rule, active = well fitted curve in the direction sought with a large enough effect; inconclusive = small, poorly fitted or top-dose-only effect, or another doubt; inactive = no such curve, though single readings can be large; an effect the other way counts as inactive or inconclusive.

COc1c(OC(C)=O)ccc(/C=C/c2ccc3cccc(OCc4ccccc4)c3n2)c1[N+](=O)[O-]	HEK293 tox inconclusive, GLP1R inv ag 5µM
Cc1ccc(S(=O)(=O)N2CCC(C(=O)Nc3cc(C(F)(F)F)ccc3N3CCOCC3)CC2)cc1C	GLP1R inv ag 12.6µM (no result: miR-21 reporter)
CC(C)n1c(NCc2cc(Cl)ccc2O)nc2ccccc21	GLP1R inv ag 10µM
CCc1ccc2c(CN3CCN(Cc4ccccc4)CC3)cc(=O)oc2c1	GLP1R inv ag 8.91µM
COc1ccc2noc3c2c1C(=O)c1ccccc1-3	HEK293 tox inconclusive, Pin1 inh inconclusive, GLP1R inv ag inconclusive (no result: miR-21 reporter)
Cc1cc(N2CCCCC2)nc2ccc(NC(=O)c3ccc(Br)o3)cc12	HEK293 tox inconclusive, GLP1R inv ag 2.8µM
Cc1ccc(C)c(N2CCN(C(=S)Nc3ccc4nc(N5CCN(C)CC5)cc(C)c4c3)CC2)c1	GLP1R inv ag 2.5µM
CCCCOP(=O)(OCCCC)C(Nc1ccccc1)c1ccc2c(c1)OCO2 (stereo not given)	GLP1R inv ag 7.9µM
O=C(CC1SC(=Nc2ccccc2)N(CCc2c[nH]c3ccccc23)C1=O)Nc1ccccc1F (stereo not given)	HEK293 tox inconclusive, Pin1 inh inconclusive, GLP1R inv ag 6.31µM
O=C(Cc1cccc(C(F)(F)F)c1)Nc1cccc(S(=O)(=O)N2CCCC2)c1	GLP1R inv ag 8.91µM
CCOC(=O)c1cccc(NC(=O)Nc2c(C)n(C)n(-c3ccccc3)c2=O)c1	none (no result: GLP1R ag)
CCc1nn2c(=O)cc(COC(=O)c3ccccc3NC(=O)c3ccc(C(C)(C)C)cc3)nc2s1	none (no result: GLP1R ag)
Cc1[nH]c2ccccc2c1CCN(Cc1cccnc1)C(=S)Nc1ccc(F)cc1	GLP1R inv ag inconclusive
CC(Nc1nc(-c2ccc(F)cc2)cs1)c1nc2cc(C(F)(F)F)ccc2n1CCOCCO (stereo not given)	none (no result: miR-21 reporter)
CCc1cccc(CC)c1NC(=O)C(Cc1ccccc1)NS(=O)(=O)c1cccc2nsnc12 (stereo not given)	GLP1R inv ag inconclusive (no result: GLP1R ag)
COc1ccc(/C=C/C(O)=C2/C(=O)N(C)C3(C)CC2c2ccccc2O3)cc1 (stereo not given)	GLP1R inv ag inconclusive
O=c1[nH][nH]c2c1[C@@H](c1ccc(F)cc1)O[C@H](C1CCCCC1)C2	GLP1R inv ag inconclusive (no result: Pin1 inh, miR-21 reporter)
COc1cc2c(cc1NC(=O)Nc1ccc(C)cc1)oc1ccccc12	GLP1R inv ag 1.8µM
CC1(C)CC(=O)C2=C(C1)NC(Nc1nc3ccccc3o1)=NC2c1cccc(F)c1 (stereo not given)	none (no result: HEK293 tox, GLP1R ag, GLP1R inv ag, PTHR1 ag, miR-21 reporter)
COc1ccc(S(=O)(=O)N2CCOc3ccccc32)cc1	HEK293 tox inconclusive, GLP1R inv ag 3.5µM
Cc1cc(N2CCOCC2)nc2ccc(NC(=O)CCC(=O)N3CCCCC3)cc12	GLP1R inv ag inconclusive
Cc1cccc(C(=O)NCCc2nc3ccccc3n2CCC(C)C)c1	GLP1R inv ag inconclusive, miR-21 reporter inconclusive (no result: GLP1R ag)
Cc1ccc(C)c(-c2[nH]ncc2CN2CCCC(CO)(Cc3ccccc3C)C2)c1 (stereo not given)	HEK293 tox inconclusive, GLP1R inv ag 10µM
COC(=O)c1ccc(NC(=S)NC2CC(C)(C)NC(C)(C)C2)cc1	GLP1R inv ag 8.9µM
Oc1ccc(Cl)cc1CNc1cnc2ccccc2c1	GLP1R inv ag 10µM
Clc1ccc(-c2nnc(CSc3nnc(-c4cccs4)n3Cc3ccccc3)o2)cc1	GLP1R inv ag 10µM
CCOC(=O)c1c(S(=O)(=O)NCC(=O)N(C)Cc2ccccc2)c(C)n(C)c1C	none (no result: GLP1R ag)
CN1CCN(C(=O)CCCN2C(=O)/C(=C/c3ccc(Cl)cc3)SC2=S)CC1	HEK293 tox inconclusive, GLP1R inv ag 10µM (no result: miR-21 reporter)
O=C(NC1CCCCC1)N1CCNCC1	none
COCCCN(C(=S)Nc1ccc(C)cc1Cl)C(C)c1ccncc1 (stereo not given)	GLP1R inv ag inconclusive

High-throughput results: PubChem, National Center for Advancing Translational Sciences (NCATS)
